The source of these data is ChEMBL document CHEMBL3988442, “University of Dundee, Small-Polar-MMV Screening Library” (2021).

For some of these results: Potency and affinity values are given separately.

Common to all, as to parameters: scale not given: direction of the effect not stated beside the values
Assay [1] concerns the target Protein translocase subunit SecA (Escherichia coli (strain K12)) (UniProt P10408). In words: Assay to Identify E. coli SecA ATPase Inhibitors. The class given is functional. To be noted: 30 µM.
The target of assay [2] is T1, Ubiquitin-activating enzyme e1, putative (Leishmania donovani (strain BPK282A1)) (UniProt E9BSI1).
T1 sequence (whole entry): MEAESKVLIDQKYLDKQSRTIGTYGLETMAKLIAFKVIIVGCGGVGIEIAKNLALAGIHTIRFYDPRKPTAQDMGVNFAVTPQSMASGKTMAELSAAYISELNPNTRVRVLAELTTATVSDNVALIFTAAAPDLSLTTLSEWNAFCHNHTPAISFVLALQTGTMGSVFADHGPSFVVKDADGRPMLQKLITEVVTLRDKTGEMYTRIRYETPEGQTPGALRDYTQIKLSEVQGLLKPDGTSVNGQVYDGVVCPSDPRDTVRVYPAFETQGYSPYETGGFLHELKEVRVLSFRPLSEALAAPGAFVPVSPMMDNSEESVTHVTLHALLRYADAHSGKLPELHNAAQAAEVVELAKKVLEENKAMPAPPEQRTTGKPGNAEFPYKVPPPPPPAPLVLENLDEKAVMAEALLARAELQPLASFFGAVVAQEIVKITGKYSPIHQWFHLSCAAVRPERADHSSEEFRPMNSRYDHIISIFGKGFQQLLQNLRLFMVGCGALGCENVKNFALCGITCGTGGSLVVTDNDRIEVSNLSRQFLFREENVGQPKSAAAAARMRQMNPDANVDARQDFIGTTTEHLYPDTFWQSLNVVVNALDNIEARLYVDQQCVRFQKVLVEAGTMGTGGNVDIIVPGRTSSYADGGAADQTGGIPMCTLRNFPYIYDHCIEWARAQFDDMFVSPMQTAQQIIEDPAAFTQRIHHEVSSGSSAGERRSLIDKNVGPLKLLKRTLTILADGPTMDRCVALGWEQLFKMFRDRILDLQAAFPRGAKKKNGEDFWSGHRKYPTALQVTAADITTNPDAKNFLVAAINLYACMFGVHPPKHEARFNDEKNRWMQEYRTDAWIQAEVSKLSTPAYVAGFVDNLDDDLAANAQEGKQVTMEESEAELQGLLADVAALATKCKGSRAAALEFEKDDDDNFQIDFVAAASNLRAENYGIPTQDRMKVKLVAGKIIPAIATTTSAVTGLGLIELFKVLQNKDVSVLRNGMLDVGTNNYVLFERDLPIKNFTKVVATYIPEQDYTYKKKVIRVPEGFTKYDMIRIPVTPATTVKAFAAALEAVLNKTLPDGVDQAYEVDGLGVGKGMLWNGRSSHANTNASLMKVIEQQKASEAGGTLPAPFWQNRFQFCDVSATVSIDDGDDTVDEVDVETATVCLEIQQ
In words: Leishmania donovani Ubiquitin Activating Enzyme (LdE1). The class given is functional. To be noted: 30 µM.

The target of assay [3] is AMP-activated protein kinase, AMPK (Homo sapiens) (UniProt P54646+O43741+P54619+Q9UGJ0+Q9Y478+Q13131+Q9UGI9). In words: AMP-dependent Kinase enzyme assay. An in vitro enzyme assay that detects ADP turnover that is directly proportional to AMPK activity. This uses naive AMPK that is activated during the assay with MK-8722. The class given is functional. To be noted: 30 µM.

Assay [4] addresses Sialic acid-binding Ig-like lectin 9 (Homo sapiens) (UniProt Q9Y336). As to the kind of experiment: Hs-Siglec9 ALPHAscreen SOP 20170721. The settings on record: 10 µM.
Assay [5] relates to Trypanosoma cruzi. In words: Trypanosoma cruzi phosphomannomutase and mannose-1-phosphate guanylyltransferase assay. It is filed as functional. The settings on record: 10 µM.
Assay [6] has as its target T2, Arginase-2, mitochondrial (Homo sapiens) (UniProt P78540).
T2 sequence (whole entry): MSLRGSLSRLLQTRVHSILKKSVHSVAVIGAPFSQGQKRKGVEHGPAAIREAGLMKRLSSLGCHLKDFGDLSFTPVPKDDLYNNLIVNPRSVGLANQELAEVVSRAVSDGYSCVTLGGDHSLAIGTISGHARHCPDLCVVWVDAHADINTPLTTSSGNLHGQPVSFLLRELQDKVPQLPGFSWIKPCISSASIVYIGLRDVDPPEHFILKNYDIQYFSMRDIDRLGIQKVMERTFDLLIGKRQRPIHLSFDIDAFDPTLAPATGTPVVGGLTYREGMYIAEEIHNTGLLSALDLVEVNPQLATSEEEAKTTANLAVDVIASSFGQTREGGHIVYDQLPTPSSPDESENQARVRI
As to the kind of experiment: in vitro enzyme assay to detect the production of urea directly proportional to the activity of Arginase II. Further: in the data most compounds retested in dose-response had high values. To be noted: 33.3 µM. It is filed as functional.

Assay [7] deals with T3, Proteasome subunit beta (Trypanosoma cruzi) (UniProt O96673).
T3 sequence (whole entry): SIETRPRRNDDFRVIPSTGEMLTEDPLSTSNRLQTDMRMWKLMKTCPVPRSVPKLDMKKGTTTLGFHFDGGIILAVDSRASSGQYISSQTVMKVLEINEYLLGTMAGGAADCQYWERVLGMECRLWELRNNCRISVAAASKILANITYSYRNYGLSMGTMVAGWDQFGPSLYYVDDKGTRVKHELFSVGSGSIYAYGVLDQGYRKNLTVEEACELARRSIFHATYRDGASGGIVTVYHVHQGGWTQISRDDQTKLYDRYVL
As to the kind of experiment: Trypanosoma cruzi proteasome chymotrypsin-like activity (TcProtChymo) assay. Further: in the data most compounds retested in dose-response had high values. The settings on record: 9.37 µM. It is filed as functional.

The species entered for assay [8] is Homo sapiens. As to the kind of experiment: To identify inhibition of the IFN signalling (Jak-Stat) pathway via expression of an eGFP reporter gene under the control of an IFN-stimulated response element (ISRE) containing MxA promoter. It is filed as functional. The settings on record: 30 µM.
Assay [9] addresses T4, Tyrosyl-tRNA synthetase, putative (Trypanosoma cruzi (strain CL Brener)) (UniProt Q4DSP6).
T4 sequence (whole entry): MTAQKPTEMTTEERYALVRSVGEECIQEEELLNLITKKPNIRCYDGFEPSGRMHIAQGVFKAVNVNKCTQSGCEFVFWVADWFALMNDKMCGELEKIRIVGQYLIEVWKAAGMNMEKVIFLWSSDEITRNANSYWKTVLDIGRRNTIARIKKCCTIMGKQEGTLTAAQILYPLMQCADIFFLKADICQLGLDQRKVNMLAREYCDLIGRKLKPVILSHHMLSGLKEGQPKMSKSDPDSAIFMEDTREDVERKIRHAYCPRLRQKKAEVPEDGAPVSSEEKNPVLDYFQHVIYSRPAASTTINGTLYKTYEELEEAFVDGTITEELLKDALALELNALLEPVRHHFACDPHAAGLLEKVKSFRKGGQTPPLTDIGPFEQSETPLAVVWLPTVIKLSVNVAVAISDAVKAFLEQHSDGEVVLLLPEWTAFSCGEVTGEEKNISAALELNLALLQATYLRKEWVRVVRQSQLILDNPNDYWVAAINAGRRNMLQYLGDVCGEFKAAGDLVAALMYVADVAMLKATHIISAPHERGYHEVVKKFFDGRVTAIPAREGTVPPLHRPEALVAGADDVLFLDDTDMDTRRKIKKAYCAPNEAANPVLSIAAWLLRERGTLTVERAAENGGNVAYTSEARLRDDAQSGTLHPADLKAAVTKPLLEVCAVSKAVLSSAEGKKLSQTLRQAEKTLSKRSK
As to the kind of experiment: Trypanosoma cruzi tyrosyl tRNA synthetase (TcYRS) _High Tyrosine SOP. Further: in the data most compounds retested in dose-response had high values. The class given is functional. To be noted: 30 µM.

For assay [10], the target named is T4, Tyrosyl-tRNA synthetase, putative (Trypanosoma cruzi (strain CL Brener)). In words: Trypanosoma cruzi tyrosyl tRNA synthetase (TcYRS) SOP. The class given is functional. The settings on record: 30 µM.
Assay [11] addresses Chromo domain-containing protein 1 (Saccharomyces cerevisiae (strain ATCC 204508 / S288c) (Baker's yeast)) (UniProt P32657). In words: ScCHD-1 Enzyme Inhibition Assay. Further: in the data most compounds retested in dose-response had high values. It is filed as functional. The settings on record: 30 µM.

Protein translocase subunit SecA (Escherichia coli (strain K12)), sequence (P10408 whole entry): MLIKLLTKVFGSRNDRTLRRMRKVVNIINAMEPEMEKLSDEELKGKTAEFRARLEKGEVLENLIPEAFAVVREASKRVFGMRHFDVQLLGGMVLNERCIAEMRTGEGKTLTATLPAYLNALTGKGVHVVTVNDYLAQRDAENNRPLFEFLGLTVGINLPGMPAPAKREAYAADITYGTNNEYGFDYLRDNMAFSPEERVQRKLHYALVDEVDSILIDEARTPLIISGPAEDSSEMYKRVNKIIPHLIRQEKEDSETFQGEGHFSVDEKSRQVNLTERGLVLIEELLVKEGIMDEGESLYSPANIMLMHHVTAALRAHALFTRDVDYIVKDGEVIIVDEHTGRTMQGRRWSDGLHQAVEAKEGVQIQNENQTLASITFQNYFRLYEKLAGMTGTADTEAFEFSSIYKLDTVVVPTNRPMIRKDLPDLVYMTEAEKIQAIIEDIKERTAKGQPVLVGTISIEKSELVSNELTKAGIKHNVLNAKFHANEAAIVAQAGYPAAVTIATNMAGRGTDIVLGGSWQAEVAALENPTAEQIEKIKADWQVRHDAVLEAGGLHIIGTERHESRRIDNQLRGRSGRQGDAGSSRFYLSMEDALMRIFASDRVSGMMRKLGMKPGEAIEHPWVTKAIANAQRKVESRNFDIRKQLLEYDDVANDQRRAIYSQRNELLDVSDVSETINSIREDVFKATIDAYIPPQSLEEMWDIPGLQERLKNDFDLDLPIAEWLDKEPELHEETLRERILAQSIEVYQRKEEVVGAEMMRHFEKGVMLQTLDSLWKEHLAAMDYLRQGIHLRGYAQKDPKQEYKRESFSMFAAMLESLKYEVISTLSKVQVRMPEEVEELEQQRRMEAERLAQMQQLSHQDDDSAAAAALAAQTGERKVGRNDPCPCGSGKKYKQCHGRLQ
Chromo domain-containing protein 1 (Saccharomyces cerevisiae (strain ATCC 204508 / S288c) (Baker's yeast)), sequence (P32657 whole entry, the tested form may be a part): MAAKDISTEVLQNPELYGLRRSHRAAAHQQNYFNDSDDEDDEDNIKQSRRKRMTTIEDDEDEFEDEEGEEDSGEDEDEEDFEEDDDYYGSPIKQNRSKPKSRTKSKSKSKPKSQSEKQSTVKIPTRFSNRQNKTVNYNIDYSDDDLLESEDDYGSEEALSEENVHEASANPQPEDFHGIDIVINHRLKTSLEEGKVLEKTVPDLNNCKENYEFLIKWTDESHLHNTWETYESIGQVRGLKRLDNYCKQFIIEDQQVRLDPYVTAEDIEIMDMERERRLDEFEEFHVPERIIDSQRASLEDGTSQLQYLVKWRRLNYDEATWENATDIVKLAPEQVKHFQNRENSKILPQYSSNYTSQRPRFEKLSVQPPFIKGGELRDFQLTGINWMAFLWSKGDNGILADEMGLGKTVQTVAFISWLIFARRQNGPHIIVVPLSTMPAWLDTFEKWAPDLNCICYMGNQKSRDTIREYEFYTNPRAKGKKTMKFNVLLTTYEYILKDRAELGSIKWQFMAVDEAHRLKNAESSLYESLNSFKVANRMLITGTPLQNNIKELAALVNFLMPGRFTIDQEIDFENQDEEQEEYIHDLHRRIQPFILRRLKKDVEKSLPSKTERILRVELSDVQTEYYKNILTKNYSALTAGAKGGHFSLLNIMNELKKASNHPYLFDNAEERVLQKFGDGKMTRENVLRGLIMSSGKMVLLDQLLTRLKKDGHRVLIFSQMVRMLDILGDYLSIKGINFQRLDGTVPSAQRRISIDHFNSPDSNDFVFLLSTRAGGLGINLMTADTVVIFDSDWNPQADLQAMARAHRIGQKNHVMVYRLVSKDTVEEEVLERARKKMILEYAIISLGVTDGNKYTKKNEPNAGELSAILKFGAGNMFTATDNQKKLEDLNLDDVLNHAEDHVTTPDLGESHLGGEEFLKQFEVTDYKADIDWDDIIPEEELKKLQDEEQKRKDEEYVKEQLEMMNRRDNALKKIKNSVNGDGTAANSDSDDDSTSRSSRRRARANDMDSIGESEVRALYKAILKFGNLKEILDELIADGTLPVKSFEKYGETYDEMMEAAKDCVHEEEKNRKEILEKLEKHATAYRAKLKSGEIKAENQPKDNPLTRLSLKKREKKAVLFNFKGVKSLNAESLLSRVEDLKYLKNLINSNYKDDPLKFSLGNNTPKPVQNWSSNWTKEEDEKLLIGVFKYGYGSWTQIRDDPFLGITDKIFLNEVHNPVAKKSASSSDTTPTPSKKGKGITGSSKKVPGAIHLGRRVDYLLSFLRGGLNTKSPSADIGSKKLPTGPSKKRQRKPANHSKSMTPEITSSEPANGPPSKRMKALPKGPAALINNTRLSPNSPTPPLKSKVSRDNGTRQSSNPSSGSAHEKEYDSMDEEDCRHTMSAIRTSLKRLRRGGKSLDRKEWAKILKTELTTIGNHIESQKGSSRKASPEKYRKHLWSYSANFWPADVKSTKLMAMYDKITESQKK
Sialic acid-binding Ig-like lectin 9 (Homo sapiens), sequence (Q9Y336 whole entry): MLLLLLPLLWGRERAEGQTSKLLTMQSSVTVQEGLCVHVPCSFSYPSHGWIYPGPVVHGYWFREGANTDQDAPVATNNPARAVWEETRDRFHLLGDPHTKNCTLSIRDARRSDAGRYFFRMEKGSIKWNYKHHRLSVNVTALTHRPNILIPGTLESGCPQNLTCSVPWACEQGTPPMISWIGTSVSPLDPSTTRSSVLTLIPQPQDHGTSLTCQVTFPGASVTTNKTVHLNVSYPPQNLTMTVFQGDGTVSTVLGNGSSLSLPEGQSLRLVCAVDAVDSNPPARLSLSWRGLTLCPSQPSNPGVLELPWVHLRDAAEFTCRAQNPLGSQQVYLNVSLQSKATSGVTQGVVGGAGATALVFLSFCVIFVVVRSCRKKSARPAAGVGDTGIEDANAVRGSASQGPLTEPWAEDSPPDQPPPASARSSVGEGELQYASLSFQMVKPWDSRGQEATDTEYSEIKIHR

For the compound `CC(NC(=O)N(C)Cc1ccsc1)c1ccc2c(c1)NC(=O)CO2` (stereo unspecified), the Percent Effect in assay [1] was -2.37%; in assay [2], 13.2%; in [3], 0.427%; in [4] it was 7.9%; in assay [5], 6.39%; in assay [6], 1.15%. Also, the Percent Effect in assay [7] was 8.52%; in assay [8] it was 9.49%; in assay [9], 5.39%; in [10], 19.5%; in assay [11], -10.1%.
Turning to `CN(Cc1cncnc1)Cc1cn2c(n1)CN(C1CCOC1)CC2` (stereo unspecified), the Percent Effect in assay [1] is -2.37%; in assay [2], 5.33%; in assay [3], -0.62%; in assay [4], 5.52%; in [5], -2.51%; in assay [6] it was -21.7%. Besides, the Percent Effect in assay [7] is 8.38%; in assay [8], 8.32%; in [9] it was 5.21%; in assay [10], 12.5%; in assay [11], -5.82%.
Turning to `Cn1ncc2c1C(COCC1CC1)CN(Cc1nccs1)C2` (stereo unspecified), the Percent Effect was -1.87% in assay [1]; 15.6% in [2]; -6.52% in assay [3]; 0.425% in [4]; 1.87% in [5]; 5.81% in [6]. Moreover, the Percent Effect was 1.92% in [7]; 28.4% in assay [8]; 8.47% in [9]; 14.1% in [10]; -10.6% in [11].
As to `CC(C(=O)N1CCCN(c2ccc(C#N)cc2)CC1)n1ccnc1` (stereo unspecified), the Percent Effect in assay [1] is -5.97%; in assay [2], 15.8%; in assay [3], -5.83%; in assay [4], -1.34%; in [5], 3.01%; in assay [6] it was 6.13%. For the same compound, the Percent Effect in [7] is 8.52%; in [8] it was -7.67%; in assay [9], 8.33%; in assay [10] it was 19.5%; in [11] it was -17.9%.
Consider `O=C(O)C(c1ccc2c(c1)OCO2)N1CCC(C(=O)N2CCCC2)CC1` (stereo unspecified), for which the Percent Effect was -6.55% in assay [1]; 0% in assay [2]; -3.95% in assay [3]; 1.83% in assay [4]; -5.36% in [5]; -1.56% in assay [6]. In addition, the Percent Effect in assay [7] was 4.18%; in [8], 2.87%; in assay [9], 4.92%; in assay [10], 3.7%; in assay [11] it was -5.45%.
As to `Cc1ccccc1CSc1nc(N)cc(N2C[C@H](O)[C@@H](N(C)C)C2)n1`, the Percent Effect was -8.01% in assay [1]; 5.41% in [2]; -13.8% in assay [3]; 0.783% in assay [4]; 1.07% in [5]; 1.24% in assay [6]. In addition, the Percent Effect was 12.6% in assay [7]; 5.8% in assay [8]; 8.6% in assay [9]; 18.5% in assay [10]; -3.84% in [11].
Turning to `Cc1noc([C@@H]2CCCN2C(=O)C2CCN(C(=O)C3CCC3)CC2)n1`, the Percent Effect was -2.73% in [1]; 5.48% in [2]; 27.2% in [3]; -1.91% in [4]; -6.27% in [5]; 0.909% in [6]. Besides, the Percent Effect in assay [7] amounted to 11.7%; in [8], 27.9%; in [9], 0%; in assay [10] it was 5%; in [11], 98.2%.
For the compound `Cc1cc(C2CCCN2CCCc2nc3ccccc3o2)on1` (stereo unspecified), the Percent Effect was 0.895% in assay [1]; 5.41% in [2]; -3.23% in assay [3]; 0.643% in assay [4]; -3.87% in [5]; 21.6% in [6]. The Percent Effect in [7] was 1.62%; in assay [8], 2.07%; in assay [9] it was 4.43%; in assay [10], 6.17%; in assay [11], -3.04%.
In the case of `CN(CCCc1cnn(C)c1)C(=O)C1CCOC1` (stereo unspecified), the Percent Effect in [1] is -4.14%; in assay [2] it was 2.74%; in assay [3], 3.21%; in [4], 1.94%; in assay [5] it was -6.46%; in assay [6] it was -1.36%. The Percent Effect was 13.1% in [7]; 10.7% in [8]; 3.23% in assay [9]; 2.5% in [10]; -1.18% in assay [11].
On to `CCn1cc(CN(C)C(=O)c2cccc(CCC(C)(C)O)c2)cn1`, for which the Percent Effect is -5.71% in assay [1]; 5.33% in assay [2]; -1.82% in [3]; -0.5% in [4]; -5.36% in [5]; 1.04% in assay [6]. Also, the Percent Effect in assay [7] was 15%; in [8] it was 9.2%; in assay [9], 7.1%; in [10], 6.17%; in [11], -6.76%.
As to `CN(Cc1ccsc1)C(=O)Nc1ccc(S(=O)(=O)N(C)C)cc1`, the Percent Effect is -1.98% in assay [1]; 17.7% in assay [2]; -2.37% in assay [3]; -9.54% in assay [4]; -1.79% in assay [5]; -0.38% in assay [6]. In addition, the Percent Effect in assay [7] was -0.0819%; in [8] it was -7.23%; in assay [9], 6.4%; in assay [10], 21.5%; in [11], -6.52%.
